Assay results as given in PubChem BioAssay (NCI).
Compounds without any hit were thinned out: in the full panel of roughly 83,000, 20% have a hit.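 Testing used 96-well plates and a 48-hour single-concentration exposure. Example: -40 means 40% of the starting cells died.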 Values without a mark were called inactive. Active and inactive are the calls of the source. How the source made its calls: active means growth percent below 10; inactive means the rest.

System: MDA-MB-231 breast
Experiment: NCI-60 one-dose screen, 48 h (100 = growth as untreated, 0 = no growth, -100 = all killed)
Conditions: 10 µM unless noted

Row | SMILES | growth
1 | CC1(C)NCCC[C@]2(C)[C@H]3CC=C4[C@@H]5C[C@](C)(COC(=O)c6ccccc6C(=O)O)CC[C@]5(C)CC[C@@]4(C)[C@]3(C)CC[C@@H]12 | 84%
2 | COc1ccccc1Nc1nnc(COc2ccc(CNC(=O)CCCC/C=C/C(C)C)cc2OC)o1 | 99.2%
3 | CCCCCCCCCCCCCCCCC(=O)O.CCCCCCCCCCCCCCCCCC(=O)O.CCCCCCCCCCCCCCCCCC(=O)O.CCCCCCCCCCCCCCCCCC(=O)O.CCCCCCCCCCCCCCCCCC(=O)O.CO[CH-]OC12COC1CC(O)C1(C)C(O)C(OC(C)O)C3=C(C)C(OC(=O)C(O)C([NH-])c4ccccc4)CC(O)(C(OC(=O)c4ccccc4)C21)C3(C)C.[Cu+].[Zn].[Zn].[Zn].[Zn].[Zn] (centres undefined) | 13.8%
4 | Cc1c(CN(C)C)cc(C(C)C)cc1C(C)C | 104%
5 | COC1=C(OC)C(=O)c2ccccc2C1=O | 94%
6 | COc1ccc(C(=O)CN2C(=O)NC(c3ccccc3)(c3ccccc3)C2=O)cc1 | 106%
7 | CCNc1nnc(COc2ccc(CNC(=O)CCCC/C=C/C(C)C)cc2OC)o1 | 104%
8 | CCS(=O)(=O)OCCO[C@H]1Cc2cc3ccc(=O)oc3cc2OC1(C)C | 115%
9 | CC(C)OC(=O)[C@H](C)N[P@@](=O)(OC[C@@]1(C)O[C@@H](n2cc(F)c(N)nc2=O)C[C@@H]1O[P@](=O)(N[C@@H](C)C(=O)OC(C)C)Oc1ccccc1)Oc1ccccc1 | 119%
10 | CC[C@@H](C)/C=C(C)/C=C/C(=O)c1c(O)c(-c2ccc(OC(=O)[C@@]34CC[C@@](C)(C(=O)O3)C4(C)C)cc2)cn(O)c1=O | 36.7%
11 | C=C1CCC2C3(C)COC(c4ccccc4)OC3CCC2(C)C1C/C=C1/C(=O)OCC1O (centres undefined) | 89.4%
12 | COc1cc(-c2nc(/C=C3/C(=O)Nc4ccccc43)c3ccccn23)cc(OC)c1OC | 40.7%
13 | COc1ccc(Cn2cc3c(c2-c2ccccc2)CCc2cnoc2-3)cc1OC | 35%
14 | COc1ccc(Cn2cc3c(c2)-c2oncc2CC3)cc1OC | 16.9%
15 | Cc1cc(CSc2ccc(Cl)cc2)ccc1N | 61.9%
16 | O=C(/C=C1\C(=O)N(Cc2ccccc2)c2ccccc21)c1ccc(OCCN2CCCCC2)cc1 | 45.9%
17 | CCCCN(CCCC)CC(O)CN(CC)CC (centres undefined) | 95.8%

Row | SMILES | growth
18 | COc1ccc(/C=C2\CCCC3=C2N=C2SC=NN2C3c2ccc(OC)c(OC)c2)cc1OC (centres undefined) | 55.2%
19 | CC1(c2ccc(Br)cc2)NC(=O)NC1=O (centres undefined) | 105%
20 | O=C1C(Cl)=C(SC2=NCCN2)C(=O)c2ccccc21 | 56.3%
21 | COc1ccc(Cn2cc3c(c2-c2ccc(OC)cc2)CCc2cnoc2-3)cc1 | 8.41% (active)
22 | O=S(=O)(O)c1ccc2c(c1)Sc1cc(S(=O)(=O)O)ccc1O2 | 101%
23 | NNC(=S)N1N=C(c2cc3ccccc3o2)CC1c1c[nH]c2ccccc12 (centres undefined) | 41.6%
24 | O=C(O)c1occ(Cl)c1Cl | 110%
25 | Cc1nnc(-c2cc3c(ccc4ccccc43)oc2=O)c2cn(-c3ccc(Cl)cc3)nc12 | 77.5%
26 | O=C(/C=C/c1c[nH]c2ccccc12)c1cc2ccccc2o1 | 84.6%
27 | C=CCN(C)C | 97.7%
28 | Cc1c(C(N)=O)sc2c1c(=O)n(Cc1ccccc1)c1nnc(S(C)(=O)=O)n21 | 101%
29 | COc1ccc(/C=C2\SC(=O)N(Cc3cc(=O)oc4ccc(OC)cc34)C2=O)cc1 | 83.1%
30 | CC1(C)Oc2cc3oc(=O)ccc3cc2C[C@@H]1OCCOS(=O)(=O)c1ccc(C#N)cc1 | 94.5%
31 | CC1=C[C@@H]2c3c(c(O)c(O)c4oc5cc(O)cc(O)c5c(=O)c34)[C@@H](c3cc(O)c(O)c4oc5cc(O)cc(O)c5c(=O)c34)[C@@H]2C(C)(C)C1 | -38.2% (active)
32 | C=C(C)[C@@H]1CC[C@]2(COC(=O)c3ccccc3C(=O)O)CC[C@]3(C)[C@H](CC[C@@H]4[C@@]5(C)CCCNC(C)(C)[C@@H]5CC[C@]43C)[C@@H]12 | 94.3%
33 | O=S(=O)(Cc1cccc2c(CS(=O)(=O)c3ccc(Cl)cc3)cccc12)c1ccc(Cl)cc1 | 97.3%
34 | COC(=O)/C=C/c1cc(O)c2oc(-c3ccc(O)c(O)c3)c(C(=O)OC)c2c1 | 31.1%
